Reference: PubChem BioAssay (NCI)
Compounds without any hit were thinned out: in the full panel of roughly 83,000, 20% have a hit.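 Plates (96-well) were seeded with cells, treated with compound at one concentration, and incubated for 48 hours before percent growth was determined.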 Active and inactive are the calls of the source. How the source made its calls: active means growth percent below 10; inactive means the rest.

How the values were obtained:
Experiment in all cases: NCI-60 one-dose screen, 48 h (100 = growth as untreated, 0 = no growth, -100 = all killed)
Conditions in all cases: 10 µM unless noted
HCT-15 colon = tested on: HCT-15 colon
HT29 colon = tested on: HT29 colon
SNB-75 CNS = tested on: SNB-75 CNS
SNB-19 CNS = tested on: SNB-19 CNS
U251 CNS = tested on: U251 CNS
PC-3 prostate = tested on: PC-3 prostate
SK-MEL-5 melanoma = tested on: SK-MEL-5 melanoma
UACC-62 melanoma = tested on: UACC-62 melanoma
LOX IMVI melanoma = tested on: LOX IMVI melanoma
SK-MEL-28 melanoma = tested on: SK-MEL-28 melanoma
SK-MEL-2 melanoma = tested on: SK-MEL-2 melanoma
EKVX NSCLC = tested on: EKVX NSCLC
SN12C renal = tested on: SN12C renal
UO-31 renal = tested on: UO-31 renal
TK-10 renal = tested on: TK-10 renal
ACHN renal = tested on: ACHN renal
CAKI-1 renal = tested on: CAKI-1 renal
CCRF-CEM leukemia = tested on: CCRF-CEM leukemia
MOLT-4 leukemia = tested on: MOLT-4 leukemia
A498 renal = tested on: A498 renal

Measured: growth

COc1ccccc1C(C[N+](=O)[O-])c1c(-c2ccccc2)[nH]c2cc(C)ccc12 (stereo not given)
inactive: HCT-15 colon 44% | HT29 colon 35.8% | SNB-75 CNS 42.7% | SNB-19 CNS 81% | U251 CNS 83.9% | PC-3 prostate 69.5% | SK-MEL-5 melanoma 74.9% | UACC-62 melanoma 43.8% | LOX IMVI melanoma 70.1% | SK-MEL-28 melanoma 78.9% | SK-MEL-2 melanoma 62.8% | EKVX NSCLC 71.7% | SN12C renal 77.9% | UO-31 renal 57.2% | TK-10 renal 118% | ACHN renal 73.4% | CAKI-1 renal 38.1% | CCRF-CEM leukemia 54.4% | MOLT-4 leukemia 53%

CC1(C)NCCC[C@]2(C)[C@H]3CC=C4[C@@H]5C[C@@](C)(CO)CC[C@]5(C)CC[C@@]4(C)[C@]3(C)CC[C@@H]12
inactive: HCT-15 colon 29.9% | SNB-75 CNS 98.9% | SNB-19 CNS 61.6% | U251 CNS 34.2% | PC-3 prostate 35.1% | SK-MEL-5 melanoma 50.7% | UACC-62 melanoma 73.6% | LOX IMVI melanoma 45.2% | SK-MEL-28 melanoma 68.2% | SK-MEL-2 melanoma 48.4% | EKVX NSCLC 86.5% | SN12C renal 62.1% | UO-31 renal 69.3% | TK-10 renal 63.3% | ACHN renal 54.3% | CAKI-1 renal 76.7% | MOLT-4 leukemia 33.8%
active: HT29 colon 5.18%

OC1(c2ccc(Cl)c(C(F)(F)F)c2)CCN(CCCC(c2ccc(F)cc2)c2ccc(F)cc2)CC1
inactive: SNB-19 CNS 12.1%
active: HCT-15 colon -78.5% | HT29 colon -88.1% | SNB-75 CNS -66.3% | U251 CNS -93.1% | PC-3 prostate -65.5% | SK-MEL-5 melanoma -93.5% | UACC-62 melanoma -92.6% | LOX IMVI melanoma -96.1% | SK-MEL-28 melanoma -94.4% | SK-MEL-2 melanoma -77.2% | EKVX NSCLC -9.88% | SN12C renal -91.3% | UO-31 renal -65.7% | TK-10 renal -50.7% | ACHN renal -86.8% | CAKI-1 renal -68.7% | MOLT-4 leukemia -25.8%

COc1ccc(C2CC(n3nnnc3-c3ccccc3)=NN2)cc1 (stereo not given)
active: CAKI-1 renal 8.64%
inactive: HCT-15 colon 52.4% | HT29 colon 84.5% | SNB-75 CNS 76.9% | SNB-19 CNS 88.1% | U251 CNS 83.9% | PC-3 prostate 58.4% | SK-MEL-5 melanoma 70.7% | UACC-62 melanoma 13.4% | LOX IMVI melanoma 22% | SK-MEL-28 melanoma 94.6% | SK-MEL-2 melanoma 69.3% | EKVX NSCLC 66.2% | SN12C renal 78.1% | UO-31 renal 35.3% | TK-10 renal 82.6% | ACHN renal 42.1% | MOLT-4 leukemia 50.3%

O=C(c1ccccc1)N1N=C(c2ccc(-n3ccc(C(F)(F)F)n3)cc2)CC1c1ccc[nH]1 (stereo not given)
inactive: HCT-15 colon 70.6% | HT29 colon 87.1% | SNB-75 CNS 80.6% | SNB-19 CNS 92.7% | U251 CNS 86% | PC-3 prostate 83.3% | SK-MEL-5 melanoma 101% | UACC-62 melanoma 89.6% | LOX IMVI melanoma 80% | SK-MEL-28 melanoma 92.2% | SK-MEL-2 melanoma 97.7% | EKVX NSCLC 88.9% | SN12C renal 98.1% | UO-31 renal 77.8% | TK-10 renal 80.8% | ACHN renal 90.6% | CAKI-1 renal 84.1% | CCRF-CEM leukemia 85.6% | MOLT-4 leukemia 75.8%

CCOC(=O)N1CCc2c(sc3nc4nc[nH]n4c(=O)c23)C1
inactive: HCT-15 colon 102% | HT29 colon 100% | SNB-75 CNS 89.4% | SNB-19 CNS 106% | U251 CNS 100% | PC-3 prostate 92.7% | SK-MEL-5 melanoma 104% | UACC-62 melanoma 98.8% | LOX IMVI melanoma 94.6% | SK-MEL-28 melanoma 115% | SK-MEL-2 melanoma 96.6% | EKVX NSCLC 92.4% | SN12C renal 97.3% | UO-31 renal 81.9% | TK-10 renal 105% | ACHN renal 103% | A498 renal 82.3% | CCRF-CEM leukemia 97.8% | MOLT-4 leukemia 100%

Cc1ccc(S(=O)(=O)Nc2ccc(Cl)cc2)cc1
inactive: HCT-15 colon 107% | HT29 colon 112% | SNB-75 CNS 82.7% | SNB-19 CNS 96.9% | U251 CNS 96.4% | PC-3 prostate 87.2% | SK-MEL-5 melanoma 106% | UACC-62 melanoma 77.2% | LOX IMVI melanoma 95.1% | SK-MEL-28 melanoma 97.2% | SK-MEL-2 melanoma 135% | EKVX NSCLC 90.4% | SN12C renal 94.3% | UO-31 renal 82.1% | TK-10 renal 118% | ACHN renal 99.8% | CAKI-1 renal 82.3% | MOLT-4 leukemia 105%

COc1cc(CCNc2nc3cc(N)cc(N)c3nc2-c2ccccc2)cc(OC)c1
inactive: HCT-15 colon 69.7% | SNB-75 CNS 39.9% | SNB-19 CNS 12.9% | EKVX NSCLC 57.6% | UO-31 renal 39% | TK-10 renal 104% | ACHN renal 52.3% | CAKI-1 renal 184%
active: HT29 colon 5.3% | U251 CNS -80.3% | PC-3 prostate 4.03% | SK-MEL-5 melanoma -91.7% | UACC-62 melanoma -22.3% | LOX IMVI melanoma -79.7% | SK-MEL-28 melanoma -12.2% | SK-MEL-2 melanoma -3.81% | SN12C renal -77.7% | MOLT-4 leukemia -66.5%

O=C(Nc1nc(-c2ccc(Br)cc2)cs1)c1cc(-c2ccc(Br)cc2)nc2ccc(Cl)cc12
inactive: HCT-15 colon 81.6% | HT29 colon 72.6% | SNB-75 CNS 87.3% | SNB-19 CNS 86.7% | U251 CNS 76.8% | PC-3 prostate 72.8% | SK-MEL-5 melanoma 91.2% | UACC-62 melanoma 77.8% | LOX IMVI melanoma 94.8% | SK-MEL-28 melanoma 95.9% | SK-MEL-2 melanoma 93.9% | EKVX NSCLC 77.8% | SN12C renal 85.1% | UO-31 renal 64.2% | TK-10 renal 115% | ACHN renal 85% | CAKI-1 renal 79.3% | CCRF-CEM leukemia 77.8% | MOLT-4 leukemia 80.6%

COc1ccc(-n2cc(-c3cc(OC)c(OC)c(OC)c3)n(C(C)=O)c2=O)cc1
inactive: HCT-15 colon 94.9% | HT29 colon 108% | SNB-75 CNS 69.5% | SNB-19 CNS 86.1% | U251 CNS 88.2% | PC-3 prostate 94% | UACC-62 melanoma 84.1% | LOX IMVI melanoma 94% | SK-MEL-28 melanoma 115% | SK-MEL-2 melanoma 93.2% | EKVX NSCLC 88% | SN12C renal 93.4% | UO-31 renal 77.2% | TK-10 renal 105% | ACHN renal 97.7% | CAKI-1 renal 53.7% | MOLT-4 leukemia 103%
active: SK-MEL-5 melanoma 6.54%

C=C1C(=O)O[C@H]2[C@H]1CC/C(COC(=O)CCCCCC(=O)OC/C1=C/CC[C@@]3(C)O[C@H]3[C@H]3OC(=O)C(=C)[C@@H]3CC1)=C\CC[C@@]1(C)O[C@@H]21
active: HCT-15 colon 0.552% | HT29 colon 3.42% | UACC-62 melanoma 8.53% | LOX IMVI melanoma -53.5% | SN12C renal 0.951% | UO-31 renal -32.1% | TK-10 renal 7.18% | ACHN renal -25.7% | CCRF-CEM leukemia 4.16% | MOLT-4 leukemia 0.768%
inactive: SNB-75 CNS 46.5% | SNB-19 CNS 62.4% | U251 CNS 47.8% | PC-3 prostate 29.8% | SK-MEL-5 melanoma 26.3% | SK-MEL-28 melanoma 18.5% | SK-MEL-2 melanoma 55.7% | EKVX NSCLC 19.9% | A498 renal 90.5%

COc1ccc(CNCCN2C(=O)c3ccc4c5c(ccc(c35)C2=O)C(=O)N(CCNCc2ccc(OC)cc2)C4=O)cc1
active: HCT-15 colon -68.1% | HT29 colon -55.3% | SNB-75 CNS -95.7% | SNB-19 CNS -90.9% | U251 CNS -91.8% | PC-3 prostate -76% | SK-MEL-5 melanoma -99.6% | UACC-62 melanoma -84.4% | LOX IMVI melanoma -74.7% | SK-MEL-28 melanoma -96.2% | SK-MEL-2 melanoma -74.2% | EKVX NSCLC -69.3% | SN12C renal -87.9% | UO-31 renal -76.6% | TK-10 renal -61.7% | ACHN renal -74.3% | CAKI-1 renal -53.8% | MOLT-4 leukemia -36.1%

Cc1ccc(C2C3CC4CCCCC4N3[C@@]3(C(=O)Nc4cc(Cl)ccc43)C2C(=O)c2nc3ccccc3[nH]2)cc1 (stereo not given in full)
inactive: HCT-15 colon 21.5% | HT29 colon 19.5% | SNB-75 CNS 45.1% | SNB-19 CNS 49.7% | U251 CNS 38% | PC-3 prostate 25.3% | SK-MEL-5 melanoma 45% | UACC-62 melanoma 54.7% | LOX IMVI melanoma 29.7% | SK-MEL-28 melanoma 66.2% | SK-MEL-2 melanoma 59.7% | EKVX NSCLC 27.3% | SN12C renal 44.8% | UO-31 renal 19.8% | TK-10 renal 39.6% | ACHN renal 40.5% | CAKI-1 renal 16.5%
active: MOLT-4 leukemia 2.61%

COc1ccc(-c2nc(N/N=C/c3ccco3)nc(N3CCOCC3)c2C#N)cc1
active: A498 renal 6.67%
inactive: HCT-15 colon 88.3% | HT29 colon 91% | SNB-75 CNS 15.6% | SNB-19 CNS 88.9% | U251 CNS 91.8% | PC-3 prostate 59.5% | SK-MEL-5 melanoma 80.4% | UACC-62 melanoma 75.6% | LOX IMVI melanoma 88.3% | SK-MEL-28 melanoma 80.8% | SK-MEL-2 melanoma 91.4% | EKVX NSCLC 82.3% | SN12C renal 80.2% | UO-31 renal 28.7% | TK-10 renal 89.8% | ACHN renal 78.3% | CCRF-CEM leukemia 74.2% | MOLT-4 leukemia 62.2%

Cn1/c(=N/NC(N)=S)ccc2ccccc21
inactive: HCT-15 colon 82.3% | HT29 colon 57.9% | SNB-75 CNS 101% | SNB-19 CNS 105% | U251 CNS 97.5% | PC-3 prostate 76.7% | SK-MEL-5 melanoma 102% | UACC-62 melanoma 102% | LOX IMVI melanoma 102% | SK-MEL-28 melanoma 117% | SK-MEL-2 melanoma 117% | EKVX NSCLC 78.1% | SN12C renal 91.3% | UO-31 renal 62.7% | TK-10 renal 113% | ACHN renal 95.2% | CAKI-1 renal 95.7% | CCRF-CEM leukemia 63.9% | MOLT-4 leukemia 48.5%

CC[C@H](C)[C@@H]1NC(=O)[C@H](Cc2ccc(O)cc2)N(C)C(=O)[C@H](Cc2ccccc2)NC(=O)CN(C)C(=O)[C@@H]2CCCN2C(=O)[C@@H](Cc2ccccc2)N(C)C(=O)[C@H](CC(C)C)NC1=O
active: HT29 colon 4.78% | SNB-75 CNS -11.6% | SNB-19 CNS -8.3% | U251 CNS 6.02% | PC-3 prostate 2.42% | SK-MEL-5 melanoma -67.2% | UACC-62 melanoma -28.8% | LOX IMVI melanoma -18.6% | SK-MEL-28 melanoma -43.8% | SK-MEL-2 melanoma -50.4% | EKVX NSCLC -3.63% | SN12C renal -13.7% | TK-10 renal 6.34% | ACHN renal 4.52% | A498 renal -3.73% | MOLT-4 leukemia 2.71%
inactive: HCT-15 colon 41.5% | UO-31 renal 44.4%
